Laboratory results as given in PubChem BioAssay (NCI).
The panel holds about 79,000 compounds, 15% with a hit somewhere; the sample as a whole holds those more often. The source made the active and inactive calls. Cut-off read from the data, not from the text of the source: active = growth inhibition above about 70%; inactive = the rest.

What was measured:
[1] = NCI Yeast Anticancer Drug Screen. Data for the rad50EPP+ strain (AID 151);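 note: 0% = growth of vehicle-treated control cultures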; settings: S. cerevisiae rad50 mutant strain, active compounds read high
How it was run: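 Measured: growth inhibition of rad50EPP+ yeast. Reference: vehicle-treated controls. Screen uses strains with defined genetic alterations in DNA damage repair or cell cycle control.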

[2] = NCI Yeast Anticancer Drug Screen. Data for the mgt1 strain (AID 153); settings: S. cerevisiae mgt1 mutant growth inhibition, active compounds read high
How it was run: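 Compounds were applied to mgt1 mutant yeast, and growth was then compared against vehicle-treated control cultures to give percent inhibition.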

[3] = NCI Yeast Anticancer Drug Screen. Data for the rad50 strain (AID 155);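 note: 0% = growth of vehicle-only cultures of the same strain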; settings: S. cerevisiae rad50 strain growth inhibition, active compounds read high
How it was run: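 Inhibition values express reduced yeast growth in compound-treated cultures relative to vehicle-treated controls.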

[4] = NCI Yeast Anticancer Drug Screen. Data for the mec2-1 strain (AID 157); settings: S. cerevisiae mec2-1 strain, active compounds read high
How it was run: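 Compounds were applied to mec2-1 yeast cells. Their growth was then compared with that of vehicle-treated cultures to give growth inhibition.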

[5] = NCI Yeast Anticancer Drug Screen. Data for the rad14 strain (AID 159);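 note: 0% = growth of vehicle-treated control cultures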; settings: S. cerevisiae rad14 strain growth inhibition, active compounds read high
How it was run: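 A mutant yeast strain defective in DNA damage repair is treated with compound; inhibition of its growth is scored against untreated, vehicle-exposed cultures.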

[6] = NCI Yeast Anticancer Drug Screen. Data for the sgs1 mgt1 strain (AID 161);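 note: 0% = growth of cultures given vehicle only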; settings: S. cerevisiae sgs1 mgt1 strain, active compounds read high
How it was run: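 Percent growth inhibition was derived by comparing compound-exposed mutant yeast with vehicle-exposed cultures. The strain carries alterations in DNA damage repair.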

[7] = NCI Yeast Anticancer Drug Screen. Data for the CLN2oe strain (AID 163);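 note: 0% = growth of vehicle-only control cultures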; settings: S. cerevisiae CLN2oe strain, active compounds read high
How it was run: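 Cells of an engineered yeast line with disturbed cell-cycle regulation are treated with compound. Inhibition of growth is then calculated relative to the vehicle-treated reference.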

[8] = NCI Yeast Anticancer Drug Screen. Data for the cln2 rad14 strain (AID 165);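 note: 0% = growth equal to vehicle treated cultures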; settings: S. cerevisiae cln2 rad14 strain, active compounds read high
How it was run: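 Strain: cln2 rad14 yeast, altered in cell cycle control and DNA damage repair. Read-out: growth inhibition vs vehicle.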

[9] = NCI Yeast Anticancer Drug Screen. Data for the bub3 strain (AID 167); settings: S. cerevisiae bub3 mutant strain, active compounds read high
How it was run: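 Steps: expose the mutant yeast strain to compound; grow alongside vehicle-treated cultures; measure growth; express inhibition against the vehicle cultures.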

[10] = NCI Yeast Anticancer Drug Screen. Data for the wt2 strain (AID 169);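 note: 0% = growth of vehicle-treated yeast cultures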; settings: S. cerevisiae wt2 strain growth inhibition, active compounds read high
How it was run: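 Growth of compound-treated yeast is measured and expressed as inhibition relative to vehicle-only controls.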

[11] = NCI Yeast Anticancer Drug Screen. Data for the mlh1 strain (AID 171);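 note: 0% = growth of vehicle-treated control cultures of the same strain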; settings: S. cerevisiae mlh1 strain growth inhibition, active compounds read high
How it was run: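 Test agents were incubated with yeast bearing a defined DNA damage repair or cell cycle control alteration; values are growth inhibition normalised to vehicle-treated cultures.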

[12] = NCI Yeast Anticancer Drug Screen. Data for the sgs1 strain (AID 173);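 note: 0% = growth of vehicle-only control cultures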; settings: S. cerevisiae sgs1 mutant, active compounds read high
How it was run: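 Strain with an altered DNA repair or cell cycle pathway exposed to compound. Growth then measured. Value = inhibition versus vehicle control.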

[13] = NCI Yeast Anticancer Drug Screen. Data for the mlh1 rad18 strain (AID 175); settings: S. cerevisiae mlh1 rad18 strain growth inhibition, active compounds read high
How it was run: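 A repair-deficient yeast strain is exposed to test compound, and growth is scored relative to vehicle-treated controls.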

[14] = NCI Yeast Anticancer Drug Screen. Data for the rad18 strain (AID 177); settings: S. cerevisiae rad18 mutant growth inhibition, active compounds read high
How it was run: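 DNA-repair-defective yeast; compound treatment; growth inhibition scored against vehicle.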

[15] = NCI Yeast Anticancer Drug Screen. Data for the wt1 strain (AID 149);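 note: 0% = growth of vehicle-treated wt1 cultures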; settings: S. cerevisiae wt1 strain (SPY 50644) growth inhibition, active compounds read high
How it was run: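 Compounds are added to wt1 yeast cultures. Growth is then measured. Inhibition is expressed relative to vehicle-treated controls.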

[16] = at 5.0 µM (retest, dose inferred, filed as 0.5)
[17] = at 50.0 µM (retest, dose inferred, filed as 5.0)

Measured: growth inhibition

O=Nc1ccc(Nc2ccccc2)cc1
active: [1]; at 33.0 µM 97% | [1]; at 100.0 µM 96% | [2]; at 100.0 µM 97% | [3]; at 50.0 µM 88.8% | [3]; at 100.0 µM 95% | [4]; at 33.0 µM 84% | [4]; [17] 95% | [4]; at 50.0 µM 91% | [4]; at 100.0 µM 97% | [5]; at 100.0 µM 96% | [6]; at 50.0 µM 93.2% | [7]; at 33.0 µM 97% | [7]; at 100.0 µM 96% | [8]; at 50.0 µM 86.3% | [9]; at 33.0 µM 97% | [9]; [17] 91% | [9]; at 50.0 µM 90.5% | [9]; at 100.0 µM 97% | [10]; at 100.0 µM 97% | [11]; at 33.0 µM 83% | [11]; at 100.0 µM 96% | [12]; at 100.0 µM 97% | [13]; [17] 93% | [13]; at 50.0 µM 89.5% | [14]; at 33.0 µM 77% | [14]; at 100.0 µM 96%
inactive: [1]; at 1.2 µM -14% | [1]; at 3.7 µM -10% | [1]; at 11.0 µM 29% | [2]; at 1.2 µM -50% | [2]; at 3.7 µM -60% | [2]; at 11.0 µM -32% | [2]; at 33.0 µM 63% | [3]; at 1.2 µM -41% | [3]; at 3.7 µM -45% | [3]; [16] 2% | [3]; at 11.0 µM -32% | [3]; at 33.0 µM 39% | [3]; [17] 30% | [4]; at 1.2 µM -33% | [4]; at 3.7 µM -38% | [4]; [16] -10% | [4]; at 11.0 µM -35% | [5]; at 1.2 µM -23% | [5]; at 3.7 µM -28% | [5]; at 11.0 µM -44% | [5]; at 33.0 µM 37% | [6]; [16] -5% | [6]; [17] 13% | [7]; at 1.2 µM -44% | [7]; at 3.7 µM -35% | [7]; at 11.0 µM -5% | [8]; [16] 29% | [8]; [17] 68% | [9]; at 1.2 µM -31% | [9]; at 3.7 µM -14% | [9]; [16] 4% | [9]; at 11.0 µM -16% | [10]; at 1.2 µM -52% | [10]; at 3.7 µM -47% | [10]; at 11.0 µM -59% | [10]; at 33.0 µM 54% | [11]; at 1.2 µM -42% | [11]; at 3.7 µM -36% | [11]; at 11.0 µM -26% | [12]; at 1.2 µM -40% | [12]; at 3.7 µM -42% | [12]; at 11.0 µM -28% | [12]; at 33.0 µM 55% | [13]; [16] 26% | [14]; at 1.2 µM -33% | [14]; at 3.7 µM -24% | [14]; at 11.0 µM 9%

CCNc1ccc2c(c1)C(=O)N(OS(C)(=O)=O)C2=O
active: [3]; at 50.0 µM 96.8% | [3]; at 100.0 µM 88% | [6]; at 50.0 µM 85.6% | [13]; at 50.0 µM 97% | [14]; at 100.0 µM 73%
inactive: [1]; at 1.2 µM 7% | [1]; at 3.7 µM 6% | [1]; at 11.0 µM 7% | [1]; at 33.0 µM 11% | [1]; at 100.0 µM 27% | [3]; at 1.2 µM 2% | [3]; at 3.7 µM 2% | [3]; [16] 4% | [3]; at 11.0 µM 8% | [3]; at 33.0 µM 18% | [3]; [17] 18% | [4]; at 1.2 µM 6% | [4]; at 3.7 µM 10% | [4]; [16] 4% | [4]; at 11.0 µM 14% | [4]; at 33.0 µM 21% | [4]; [17] 23% | [4]; at 50.0 µM 61% | [4]; at 100.0 µM 7% | [5]; at 1.2 µM 3% | [5]; at 3.7 µM 0% | [5]; at 11.0 µM 3% | [5]; at 33.0 µM 16% | [5]; at 100.0 µM 34% | [6]; [16] 3% | [6]; [17] 12% | [7]; at 1.2 µM 5% | [7]; at 3.7 µM -6% | [7]; at 11.0 µM 4% | [7]; at 33.0 µM 15% | [7]; at 100.0 µM 40% | [8]; [16] 8% | [8]; [17] 21% | [8]; at 50.0 µM 69.6% | [9]; at 1.2 µM -2% | [9]; at 3.7 µM -2% | [9]; [16] -1% | [9]; at 11.0 µM 0% | [9]; at 33.0 µM 8% | [9]; [17] 12% | [9]; at 50.0 µM 24.5% | [9]; at 100.0 µM 26% | [10]; at 1.2 µM 0% | [10]; at 3.7 µM 1% | [10]; at 11.0 µM 1% | [10]; at 33.0 µM 6% | [10]; at 100.0 µM 41% | [11]; at 1.2 µM 3% | [11]; at 3.7 µM 3% | [11]; at 11.0 µM 5% | [11]; at 33.0 µM 12% | [11]; at 100.0 µM 42% | [12]; at 1.2 µM 2% | [12]; at 3.7 µM 3% | [12]; at 11.0 µM 6% | [12]; at 33.0 µM 15% | [12]; at 100.0 µM 62% | [13]; [16] -3% | [13]; [17] 23% | [14]; at 1.2 µM 4% | [14]; at 3.7 µM 2% | [14]; at 11.0 µM 3% | [14]; at 33.0 µM 14%

CC(=O)OCC1OC(O[C@H]2C=C[C@@H](C(=O)OCc3ccccc3)n3c(=O)n(-c4ccccc4)c(=O)n32)C(OC(C)=O)C(OC(C)=O)C1OC(C)=O (some centres undefined)
active: [3]; [17] 72% | [4]; [17] 71% | [6]; [17] 78% | [6]; at 50.0 µM 71% | [7]; at 100.0 µM 82% | [9]; [17] 80% | [9]; at 50.0 µM 75.1% | [9]; at 100.0 µM 76% | [11]; at 100.0 µM 70% | [12]; at 100.0 µM 77% | [13]; [16] 70% | [13]; [17] 93% | [14]; at 100.0 µM 76%
inactive: [15]; at 1.2 µM -11% | [15]; at 3.7 µM 2% | [15]; at 11.0 µM -3% | [15]; at 33.0 µM 21% | [15]; at 100.0 µM 29% | [1]; at 1.2 µM -9% | [1]; at 3.7 µM 3% | [1]; at 11.0 µM 2% | [1]; at 33.0 µM 16% | [1]; at 100.0 µM 18% | [3]; at 1.2 µM -14% | [3]; at 3.7 µM 10% | [3]; [16] 39% | [3]; at 11.0 µM 0% | [3]; at 33.0 µM 50% | [3]; at 50.0 µM 59% | [3]; at 100.0 µM 67% | [4]; at 1.2 µM 2% | [4]; at 3.7 µM 9% | [4]; [16] 23% | [4]; at 11.0 µM -8% | [4]; at 33.0 µM 36% | [4]; at 50.0 µM 57% | [4]; at 100.0 µM 59% | [5]; at 1.2 µM -15% | [5]; at 3.7 µM 8% | [5]; at 11.0 µM -8% | [5]; at 33.0 µM 8% | [5]; at 100.0 µM 20% | [6]; [16] 29% | [7]; at 1.2 µM 10% | [7]; at 3.7 µM 22% | [7]; at 11.0 µM 24% | [7]; at 33.0 µM 58% | [8]; [16] 13% | [8]; [17] 33% | [8]; at 50.0 µM 53.6% | [9]; at 1.2 µM -30% | [9]; at 3.7 µM -18% | [9]; [16] 28% | [9]; at 11.0 µM -27% | [9]; at 33.0 µM 24% | [11]; at 1.2 µM -17% | [11]; at 3.7 µM -2% | [11]; at 11.0 µM -23% | [11]; at 33.0 µM 39% | [12]; at 1.2 µM -9% | [12]; at 3.7 µM -15% | [12]; at 11.0 µM -8% | [12]; at 33.0 µM 50% | [13]; at 50.0 µM 28.9% | [14]; at 1.2 µM -6% | [14]; at 3.7 µM 3% | [14]; at 11.0 µM 7% | [14]; at 33.0 µM 59%
